Test systems include NCI-H23 lung; NCI-H226 lung; NCI-H322M lung; HOP-62 NSCLC; NCI-H460 lung; HOP-92 NSCLC; NCI-H522 lung; A549/ATCC NSCLC; 786-0 renal; COLO 205 colon; DU-145 prostate; K-562 leukemia; MALME-3M melanoma; MDA-MB-231 breast; SF-268 CNS; SF-295 CNS; SF-539 CNS; UACC-257 melanoma; M14 melanoma.
Common to all, as to test: NCI-60 one-dose screen, 48 h (100 = growth as untreated, 0 = no growth, -100 = all killed)
What all share (details): 10 µM unless noted

The values that follow come from PubChem BioAssay (NCI).

This is part of a sample that, as a whole, favours compounds with a hit. Of some 83,000 tested, about 20% had one in any assay.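 In brief: 96-well plates, 48 h treatment, single concentration, percent growth endpoint.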 Unmarked numbers belong to inactive results. Active and inactive are the calls of the source. How the source made its calls: active means growth percent below 10; inactive means the rest.

In the case of `Cc1c2c(cc[n+]1Cc1ccc(F)cc1)c1ccc(OCc3cccc(F)c3)cc1n2Cc1cccc(F)c1`, the growth was -58.1% (active) in the assay with NCI-H23 lung; -66.9% (active) in the assay on NCI-H226 lung; -72.1% (active) with NCI-H322M lung; -91.2% (active) in the assay on HOP-62 NSCLC; -78% (active) in the assay on NCI-H460 lung; -73.9% (active) in the assay on HOP-92 NSCLC. Besides, the growth with NCI-H522 lung is -80.1% (active); in the assay on A549/ATCC NSCLC, 25.1%; with 786-0 renal it was -85.8% (active); with COLO 205 colon, -91.1% (active); with DU-145 prostate it was -90.8% (active); in the assay with K-562 leukemia it was -15.8% (active). Besides, the growth with MALME-3M melanoma is -79.6% (active); with MDA-MB-231 breast it was -87.7% (active); in the assay with SF-268 CNS, -94.2% (active); with SF-295 CNS it was -68.5% (active); with SF-539 CNS, -65.4% (active); in the assay with UACC-257 melanoma it was -86% (active). The growth in the assay with M14 melanoma is -82.1% (active).

As for `COc1ccc(/C=C2\COc3ccc(-c4ccccc4)cc3C2=O)cc1O`, the growth with NCI-H23 lung is 50.5%; in the assay on NCI-H226 lung, 96.2%; in the assay with NCI-H322M lung it was 66.7%; in the assay with HOP-62 NSCLC, -41.9% (active); with NCI-H460 lung, 16.7%; in the assay with HOP-92 NSCLC, -1.71% (active). Besides, the growth with NCI-H522 lung is 17.8%; in the assay on A549/ATCC NSCLC, 62%; in the assay with 786-0 renal, -21.8% (active); in the assay with COLO 205 colon it was 63.9%; in the assay with DU-145 prostate, -2.34% (active); in the assay on K-562 leukemia, 2.96% (active). In addition, the growth in the assay with MALME-3M melanoma is 74.7%; in the assay on MDA-MB-231 breast, 41.6%; in the assay on SF-268 CNS, 13.3%; with SF-295 CNS, 24.2%; with SF-539 CNS, -0.576% (active); with UACC-257 melanoma, 48.3%. In addition, in the assay with M14 melanoma, the growth was 22.9%.

Consider `NC(=O)c1ncn(C2OC(CO)C(O)C2O)n1` (stereo unspecified), for which the growth with NCI-H23 lung was 89%; with NCI-H226 lung, 87.6%; in the assay with NCI-H322M lung it was 86.5%; with HOP-62 NSCLC, 71.8%; in the assay with NCI-H460 lung, 104%; with HOP-92 NSCLC, 79%. Besides, the growth in the assay on NCI-H522 lung was 79.6%; in the assay on A549/ATCC NSCLC, 96.3%; in the assay with 786-0 renal, 91.6%; in the assay with COLO 205 colon, 94.4%; with DU-145 prostate it was 85.1%; in the assay on K-562 leukemia it was 61.1%. Also, the growth in the assay on MALME-3M melanoma is 93.8%; in the assay on MDA-MB-231 breast, 103%; in the assay with SF-268 CNS, 98%; in the assay with SF-295 CNS, 99.9%; with SF-539 CNS, 97.6%; in the assay on UACC-257 melanoma, 97.7%. In addition, the growth with M14 melanoma was 92.8%.

Consider `COc1ccc(-c2ncc(-c3ccccc3)[nH]2)cc1OC`, for which the growth was 101% in the assay on NCI-H23 lung; 100% in the assay with NCI-H226 lung; 218% in the assay on NCI-H322M lung; 112% in the assay on HOP-62 NSCLC; 112% with NCI-H460 lung; 93% in the assay on HOP-92 NSCLC. The growth in the assay with NCI-H522 lung was 108%; in the assay on A549/ATCC NSCLC, 110%; in the assay with 786-0 renal it was -10.5% (active); in the assay with COLO 205 colon it was 145%; in the assay on DU-145 prostate, 131%; in the assay on K-562 leukemia, 93.9%. The growth is 260% with MALME-3M melanoma; 107% in the assay on MDA-MB-231 breast; 103% in the assay with SF-268 CNS; 88.6% in the assay with SF-295 CNS; 100% in the assay on SF-539 CNS; 10.5% in the assay on UACC-257 melanoma. Moreover, in the assay with M14 melanoma, the growth is 119%.

With `OC1(c2ccc(Cl)c(C(F)(F)F)c2)CCN(CCCC(c2ccc(F)cc2)c2ccc(F)cc2)CC1`, the growth was -74.9% (active) in the assay on NCI-H23 lung; 28.9% with NCI-H226 lung; -75.5% (active) with NCI-H322M lung; -94.6% (active) in the assay on HOP-62 NSCLC; -95% (active) in the assay with NCI-H460 lung; -87.5% (active) in the assay on HOP-92 NSCLC. Moreover, the growth in the assay with NCI-H522 lung was -80.5% (active); in the assay with A549/ATCC NSCLC, -70.7% (active); in the assay on 786-0 renal, -97.6% (active); in the assay on COLO 205 colon, -92.6% (active); in the assay with DU-145 prostate, -97% (active); in the assay with K-562 leukemia, -20.2% (active). For the same compound, the growth in the assay on MALME-3M melanoma was -75.3% (active); with MDA-MB-231 breast, -87.6% (active); with SF-268 CNS it was -90% (active); with SF-295 CNS, -85.3% (active); in the assay on SF-539 CNS, -74.6% (active); with UACC-257 melanoma, -85.6% (active). In addition, the growth in the assay on M14 melanoma was -84.8% (active).

Consider `CCc1nc(C)cn1C(=O)OCc1nc2nc(Cl)nc(N3CCOCC3)c2[nH]1`, for which the growth in the assay on NCI-H23 lung is 28.9%; in the assay with NCI-H226 lung it was -75% (active); in the assay with NCI-H322M lung, 64.2%; with HOP-62 NSCLC, 47.9%; in the assay with NCI-H460 lung, 13.9%; in the assay on HOP-92 NSCLC, -50.2% (active). Besides, the growth in the assay with NCI-H522 lung was -75.5% (active); with A549/ATCC NSCLC, 15.1%; with 786-0 renal, -77.4% (active); with COLO 205 colon, -84.5% (active); in the assay with DU-145 prostate, -37.3% (active); in the assay on K-562 leukemia, 1.14% (active). Also, the growth with MALME-3M melanoma is -67.8% (active); in the assay with MDA-MB-231 breast, -42.9% (active); with SF-268 CNS it was -64% (active); in the assay on SF-295 CNS, 79.5%; in the assay on SF-539 CNS, -74.8% (active); in the assay with UACC-257 melanoma it was -80.8% (active). The growth in the assay with M14 melanoma was -56.8% (active).

Regarding `COc1ccc(Cl)cc1NC(=O)c1c(NC(=O)C(F)(F)C(F)(F)F)sc2c1CCCCC2`, the growth in the assay on NCI-H23 lung is -5.14% (active); in the assay on NCI-H226 lung it was -5.37% (active); in the assay with NCI-H322M lung, 12%; in the assay on HOP-62 NSCLC, -14.6% (active); in the assay with NCI-H460 lung it was 3.45% (active); with HOP-92 NSCLC it was -32.7% (active). Further, the growth in the assay on NCI-H522 lung is -0.0876% (active); in the assay on A549/ATCC NSCLC, 7.89% (active); with 786-0 renal, -13.8% (active); with COLO 205 colon it was -32.9% (active); in the assay on DU-145 prostate it was 19.3%; in the assay on K-562 leukemia it was 17.6%. Further, the growth in the assay on MALME-3M melanoma is -24.5% (active); in the assay with MDA-MB-231 breast, -18.6% (active); with SF-268 CNS it was 6.13% (active); in the assay with SF-295 CNS it was -25.2% (active); with SF-539 CNS it was 4.26% (active); in the assay on UACC-257 melanoma it was -16.5% (active). Besides, the growth in the assay with M14 melanoma was 0.83% (active).

`CCC(C)C(N)C(=O)NNc1n[nH]c(=S)n1N` (stereo unspecified): the growth with NCI-H23 lung was 102%; in the assay with NCI-H226 lung, 101%; in the assay with NCI-H322M lung it was 105%; in the assay on HOP-62 NSCLC, 105%; in the assay with NCI-H460 lung, 103%; in the assay on HOP-92 NSCLC, 97.6%. The growth is 89% in the assay on NCI-H522 lung; 102% in the assay with A549/ATCC NSCLC; 102% in the assay on 786-0 renal; 116% with COLO 205 colon; 109% in the assay with DU-145 prostate; 102% in the assay with K-562 leukemia. Moreover, the growth in the assay with MALME-3M melanoma was 101%; with MDA-MB-231 breast it was 101%; in the assay on SF-268 CNS, 98.2%; in the assay on SF-295 CNS, 103%; in the assay on SF-539 CNS, 94.7%; with UACC-257 melanoma, 99.4%. Further, the growth with M14 melanoma is 100%.

With `COc1ccc(-c2cnc(N)nc2-c2ccc(OC)cc2O)cc1`, the growth with NCI-H23 lung is 92.5%; with NCI-H226 lung, 99.8%; with NCI-H322M lung, 90.4%; in the assay on HOP-62 NSCLC, 110%; with NCI-H460 lung, 89.8%; in the assay with HOP-92 NSCLC, 57.8%. The growth in the assay with NCI-H522 lung was 79.6%; in the assay with A549/ATCC NSCLC it was 93.1%; with 786-0 renal, 90%; in the assay with COLO 205 colon, 113%; with DU-145 prostate, 99.2%; in the assay on K-562 leukemia, 80.4%. In addition, the growth in the assay with MALME-3M melanoma was 126%; in the assay on MDA-MB-231 breast, 99.4%; with SF-268 CNS it was 107%; with SF-295 CNS, 101%; in the assay on SF-539 CNS, 88.1%; in the assay with UACC-257 melanoma it was 112%. In the assay with M14 melanoma, the growth is 109%.
